# NALP1 inh = inhibitors of NALP1 inflammasome in yeast; S. cerevisiae NALP1/ASC/caspase-1 growth, X-gal OD620, 72 h; inhibition, % at 10 µM; 280,000 tested, 0.61% active; in the data active = inhibition mostly above about 24%, no sharp cut-off; inactive = mostly below about 32%
# TIM10 inh = growth inhibitors of TIM10 yeast strain. S. cerevisiae TIM10 strain growth, BacTiter-Glo luminescence, 24 h. inhibition, % at 10 µM. 330,000 tested, 1.4% active. AID 463195;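 active = inhibition of 40% or more at the single tested concentration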;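 note: wild-type TIM10 isogenic control strain grown at permissive 25 °C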
# NALP3 yeast inh = inhibitors of NALP3 inflammasome in yeast | inhibition, % at 10 µM | 330,000 tested, 0.39% active | Yeast reconstituted NLRP3/ASC/caspase-1, beta-gal luminescence, 24 h | AID 2825;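 active = inhibition of 50% or more; inactive = inhibition below 50%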
# tim10-1 inh = growth inhibitors of tim10-1 mutant yeast. S. cerevisiae tim10-1 ts strain growth, BacTiter-Glo, 24 h. inhibition, % at 20 µM. 330,000 tested, 2.2% active;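 active = inhibition of at least 40%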;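 note: mutant grown at 25 °C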
# V-ATPase pHluor = yeast V-ATPase proton transport regulation by pHLuorin; 350,000 tested, 0.37% active; S. cerevisiae, pHLuorin cytosolic pH fluorescence; response, % at 10 µM; in the data active = response mostly above about 7.3%, no sharp cut-off; inactive = mostly below about 5.4%; note: actives read high
# tim23-1 inh = tim23-1 yeast growth inhibition; S. cerevisiae tim23-1 growth, BacTiter-Glo luminescence, 24 h; inhibition, % at 20 µM; 330,000 tested, 1.3% active;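 active = growth inhibition of the mutant yeast at or above 50%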;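 note: temperature-sensitive mutant grown at 25 °C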
# Hits are given with their value; - = inactive; . = not tested or not shown. This is a sample that favours compounds with a hit; in the whole collection about 4.2% have one here.
SMILES,NALP1 inh,TIM10 inh,NALP3 yeast inh,tim10-1 inh,V-ATPase pHluor,tim23-1 inh
O=C1C=CC(=O)N1c1ccc2c(c1)Cc1cc(F)ccc1-2,.,.,.,.,17,.
Cc1ccccc1/C=c1\s/c(=C\C(=O)C(C)(C)C)[nH]c1=O,-,-,-,-,-,-
COc1ccc(/C=C(\C#N)C(=O)Nc2cccnc2)cc1,-,-,-,-,-,-
COc1ccc(/C(N)=N/OC(=O)c2ccc(OC)c([N+](=O)[O-])c2)cc1OC,-,-,-,-,-,-
CCN(Cc1ccccc1)C1CCN(Cc2ccc(SC)cc2)CC1,28,-,-,-,-,-
COc1cc(/C=C2\SC(=Nc3ccccc3OC)NC2=O)ccc1O,-,-,-,-,-,-
Cc1ccc(S(=O)(=O)c2nc(-c3ccccc3)oc2N2CCC(C(N)=O)CC2)cc1,33.9,-,-,-,-,-
CN(C(=O)COC(=O)c1ccc2ccccc2n1)c1ccccc1,.,-,-,-,-,-
Clc1ccc2c(N/N=C/c3cccc(Br)c3)ccnc2c1,47.2,.,.,.,-,.
S=c1nc(-c2ccccc2)n(Cc2ccco2)c2c1CCCC2,-,.,.,.,.,.
CN1CCN(C(=S)Nc2ccc(Cl)c(Cl)c2)CC1,48.0,-,-,-,-,-
COc1ccccc1Nc1nc(N)nc(CSC(=S)N2CCN(c3ccccc3)CC2)n1,-,-,-,-,-,-
C=CCOc1c(Br)cc(CNCCCN2CCOCC2)cc1OC,-,-,-,-,-,-
CCOc1cc(CNCC(C)C)cc(Cl)c1OCc1ccccc1,36,-,-,-,-,-
OCCC1CN(Cc2cccn2-c2nccs2)CCN1C1CCCCC1 (configuration not stated),25,-,-,-,-,-
C=CCn1c(NC(C)c2cc(Cl)ccc2O)nc2ccccc21 (configuration not stated),47.2,-,-,-,-,-
CCC(C)N1CC(O)=C(c2nc3ccccc3[nH]2)C1=N (configuration not stated),-,-,-,-,-,-
COc1ccc(/C(N)=N/OC(=O)C2CCCCC2)cc1OC,-,-,-,-,-,-
COCCN(CC(=O)Nc1cccc(C)c1C)C(=O)Cn1c(=O)cnc2ccccc21,.,-,-,-,-,-
COc1ccccc1Nc1nc(C)cc(C)n1,-,-,-,-,-,-
Cn1nnnc1SCC(=O)Nc1ccc2c(c1)OCO2,-,-,-,-,-,-
Cc1cc(C)cc(C(=O)OCC(=O)N2CCCCCC2)c1,.,-,-,-,-,-
Cn1c(=O)[nH]c(=O)c2c1nc1n2CC(O)CN1c1ccccc1 (configuration not stated),-,-,-,-,-,-
Clc1ccc(Nc2ccc(NCc3ccccc3)nn2)cc1,72,-,-,-,-,-
NC(=O)COc1cccc2cccnc12,-,-,-,-,-,-
SMILES,NALP1 inh,TIM10 inh,NALP3 yeast inh,tim10-1 inh,V-ATPase pHluor,tim23-1 inh
c1ccc(CSc2ncnc3c2cnn3Cc2ccccc2)cc1,-,-,-,-,17,-
CC1CCCCC1NC(=O)C1CCN(S(=O)(=O)c2ccc3c(c2)CCC(=O)N3)CC1 (configuration not stated),32,-,-,-,-,-
COc1cccc(C(=O)OCC(=O)NCCC2=CCCCC2)c1,.,-,-,-,-,-
COc1ccccc1N1CCN(C(=O)C2CC2)CC1,.,-,-,-,-,-
O=C(/C=C/c1ccc([N+](=O)[O-])cc1)Nc1cccc(C(=O)Nc2ccccc2C(=O)O)c1,28,.,.,.,-,.
CC(NC(=O)c1ccco1)c1nc(-c2ccccc2Cl)no1 (configuration not stated),-,-,-,-,-,-
O=C(NCC1CCCO1)c1c(O)nc2sccn2c1=O (configuration not stated),.,-,-,-,-,-
CN(CC(=O)Nc1cccc(F)c1)C(=O)COc1cccc2c1OC(C)(C)C2,31.5,-,-,-,-,-
CCN(CC)c1ccc(/C=N/n2c(C)nc3ccccc3c2=O)cc1,-,-,-,-,-,-
Cc1ccc(-n2nc(C(=O)NCc3ccc(C)o3)c3c4ccccc4n(C)c3c2=O)cc1,38,-,-,-,-,-
COC(=O)CSc1nnc(-c2ccc(S(=O)(=O)N3CCCC3)cc2)n1C,41.9,-,-,-,-,-
CC(C)NC(=O)CC(c1ccccc1)c1cc(Br)ccc1O (configuration not stated),40,-,-,-,-,-
CCc1nc(N2CCC3(CC2)OCCO3)c2nnn(Cc3ccccc3)c2n1,-,-,-,-,-,-
COCCC(=O)N1CCC(Oc2ccc(C(=O)N3C[C@H]4CC[C@H]3C4)cc2)CC1,-,-,-,-,-,-
COc1ccc(C(CNC(=O)c2cc(SC)ccc2Cl)N(C)C)cc1 (configuration not stated),-,-,-,-,-,-
Clc1cccc2c1Sc1ccccc1CC2N1CCNCC1 (configuration not stated),74,-,-,-,-,-
Cc1ccc(SCC(=O)OCC(=O)NCCc2ccccc2)cc1C,.,-,-,-,-,-
CCOC(=O)C1CCN(S(=O)(=O)c2ccc(CC)cc2)CC1,-,-,-,-,-,-
CCS(=O)(=O)Nc1ccc2c(c1)N(C(C)=O)c1ccccc1CC2,28,-,-,-,-,-
NC(=NC1CCCCC1)c1ccc([N+](=O)[O-])cc1,44,-,-,-,-,-
Cc1cc(Br)c2[nH]cc(CCNC(=O)c3ccco3)c2c1,40.6,-,-,-,-,-
O=C(Cc1cccc(NC(=O)C2CCN(C(=O)C3CCC3)CC2)c1)Nc1cccc(C(=O)N2CCOCC2)c1,.,.,.,.,-,.
CCOC(=O)c1sc(NC(=O)c2ccc(S(=O)(=O)N(C)C)cc2)cc1C,40.7,-,-,-,-,-
CCOC(=O)c1cnc2ccc(C(=O)OC)cc2c1Nc1ccc2c(c1)OCCO2,-,-,-,-,-,-
O=C(NC(=S)NCc1ccco1)c1ccccc1,-,-,-,-,-,-
CCc1ccc(NC(=O)c2cc(Br)ccc2Br)cc1,42,-,-,-,.,-
O=C(Nc1nnc(C2=COCCO2)o1)c1ccc(F)cc1,-,-,-,-,-,-
Cc1ccccc1Nc1nnc(SCc2cc(=O)n3ccsc3n2)s1,26.7,-,-,-,-,-
CCCCCCN1CC(O)=C(c2nc3ccccc3[nH]2)C1=N,-,-,-,-,13,-
CCN1C(=O)[C@H]2[C@@H](c3ccc(C(F)(F)F)cc3)N[C@]3(CCCN(Cc4ccc(Cl)cc4)C3=O)[C@H]2C1=O,.,.,.,.,-,.

# Assay outcomes: PubChem BioAssay, several laboratories
